# aSyn 5UTR act: Activators via SNCA 5'UTR binding, MLPCN. activity score, % (tested at 7.5 µM), hits read low. 7.1% of 300,000 active. alpha-synuclein 5'UTR reporter, activators screen; in the data active = activity score below about -60%
# An asterisk follows results filed as active. These entries were drawn from the full list.
SMILES,aSyn 5UTR act
O=C(Nc1nnc(C2CC2)o1)c1ccc(S(=O)(=O)N2CCCc3ccccc32)cc1,63
O=C(Nc1ccc(F)cc1F)c1cc(-c2ccc3c(c2)OCO3)on1,-110*
O=C(Nc1sc2c(c1C(=O)O)CCCCC2)c1cccs1,-80*
COC(=O)c1ccc(NC(=O)Nc2cccc(F)c2)cc1,-206*
CSc1ccccc1OCc1cc(C(=O)N2CCN(c3ccccc3)CC2C)no1 (configuration not stated),-108*
Cc1cc(SCC(=O)N/N=C/c2ccc(O)cc2O)c(C)cc1Br,78
Clc1c(-c2ccccc2)nnn1-c1ccccc1,-65*
COc1ccc(-c2nnc(NC(=O)c3ccco3)s2)cc1,-122*
Cc1cccnc1NC(=S)Nc1ccc(Cl)c(Cl)c1,-142*
Oc1ccc(CN2CCN(c3ccccc3)CC2)c2cccnc12,80
COC(=O)C1C(=O)c2c([nH]c(C(=O)OC3CCCC3C)c2C)CC1C (configuration not stated),-168*
Cc1ccccc1NC(=O)/C=C/c1ccc([N+](=O)[O-])s1,-80*
Cc1nc2ccc(NC(=O)c3cc(Cl)ccn3)cc2s1,-74*
COCCN(C(=O)c1ccco1)c1nnc(-c2ccc(F)cc2)s1,-92*
Cc1ccc(CNC(=O)C2CC(c3cccc([N+](=O)[O-])c3)=NO2)o1 (configuration not stated),-88*
Cc1cc(CNC(=O)Nc2ccc3c(c2)OCO3)nn1C,-80*
N#CC(=C1CCCC1)c1nc(-c2ccccc2O)cs1,-209*
O=C1c2ccccc2C(=O)N1CCCOc1ccccc1,-62*
CS(=O)(=O)c1ccc2nc(NC(=O)C3COc4ccccc4O3)sc2c1 (configuration not stated),-98*
CCc1nc2ccc(C(=O)NCCc3ccc(OC)cc3)cc2nc1CC,-138*
COc1ccc(/C(O)=C2/C(=O)C(=O)N(c3ccccn3)C2c2ccc(C(C)C)cc2)cc1 (configuration not stated),-122*
N/C(=N\OC(=O)c1ccc(Cl)cc1)c1cccnc1,-187*
COn1c(-c2ccc(Cl)cc2)nc2ccc(Cl)cc21,-114*
Cc1ccc(OCCNC(=O)c2ccc3c(c2)OCO3)cc1,-62*
CCOC(=O)c1ccc(S(=O)(=O)NCCN(CC)CC)cc1,52
SMILES,aSyn 5UTR act
Fc1ccc(C[n+]2csc3ccccc32)cc1,-109*
COc1ccccc1CCNC(=O)C(=O)c1cn(CC(=O)N2CCOCC2)c2ccccc12,-106*
Cc1ccc(N2C(=O)/C(=C/c3ccco3)SC2=S)cc1,-94*
C=CCOc1c(Br)cc(/C=N/Nc2ccc(C(=O)O)cc2)cc1OCC,-123*
Cc1nnc(N/N=C\c2ccc(-c3ccccc3[N+](=O)[O-])o2)n1N,-75*
O=c1c2c(nc3cc(-c4ccccc4Cl)[nH]n13)CCS2,-149*
Cc1cc(C)c2cc(C#N)c(N3CCCN(C(=S)NCCCN(C)C)CC3)nc2c1,96
CCN(CC)S(=O)(=O)c1cc(OC)ccc1N=Nc1ccc(O)c2ncccc12,59
Cc1csc(NC(=O)c2cccnc2Cl)n1,-76*
O=C(Nc1ccccc1)ON=C1CCCC1,-82*
Cc1ccc(-n2c(=S)[nH]c3c(oc4ccccc43)c2=O)cc1,-100*
O=C(Nc1ccc2c(c1)OCCO2)c1cccc(C(=O)Nc2ccc3c(c2)OCCO3)c1,-148*
COc1ccc2oc(=N)c(C(=O)Nc3ccccc3Cl)cc2c1,-209*
COc1cc(C(=O)N/N=C/c2sccc2C)cc(OC)c1OC,114
O=C(N/N=C(\c1ccccc1)c1ccccn1)c1ccccc1Cl,68
COc1ccccc1C(CCNCc1ccc(N(C)C)cc1)c1ccc(OC(C)C)cc1 (configuration not stated),135
CCCN1C(=O)c2cccc3c(N4CCCCC4)ccc(c23)C1=O,-83*
Cn1c(CN2CCCC2)nc2cc(NC(=O)c3cccs3)ccc21,-76*
O=[N+]([O-])c1cc(S(=O)(=O)/N=C(/c2ccccc2)N2CCOCC2)ccc1Cl,-83*
CCOc1ccc(NC(c2ccccn2)c2oc(CO)cc(=O)c2O)cc1 (configuration not stated),-104*
Cc1cccn2cc(-c3ccccc3)nc12,-152*
Nc1c2c(nc3sc4c(c13)CCCC4)-c1ccccc1CC2,-75*
COc1ccc(C2OC3=C(Nc4cc(C)c(C)cc4N3)C2=O)cc1 (configuration not stated),-98*
O=C(Nc1ccc2c(c1)OCCO2)c1cccs1,-76*
O=Cc1ccc(OCc2ccc3c(c2)OCO3)cc1,-77*
SMILES,aSyn 5UTR act
Cn1c(O)c(C2=c3ccccc3=NC2=O)sc1=Nc1ccc(Cl)cc1,-93*
COc1cccc(C(=O)O/N=C(\N)c2ccc([N+](=O)[O-])cc2)c1OC,-208*
O=C(NCc1ccco1)c1ccc2ccccc2c1,-64*
CCC1SC(=NC(=O)c2ccc(Cl)c(Cl)c2)NC1=O (configuration not stated),-76*
Cc1cccc(NC(=O)C(=O)NCC2CCCO2)c1 (configuration not stated),-92*
CCN(CC)C(=O)c1ccc(-c2cccs2)s1,-73*
COC(=O)c1ccc(COC(=O)CCC(=O)c2cccs2)cc1,-84*
O=C(N/N=C/c1cccc(F)c1)c1ccc(Cl)cc1,-150*
O=C(C1CCCCN1S(=O)(=O)c1ccccc1[N+](=O)[O-])N1CCCC1 (configuration not stated),-62*
COc1cc(C=O)ccc1OS(=O)(=O)c1ccccc1[N+](=O)[O-],-119*
Cc1cc(/C=C2/NC(=O)N(c3ccccc3)C2=O)c(C)n1C(C)C,-64*
CCCn1cnc2c(sc3nc4c(cc32)CSC(C)(C)C4)c1=O,-105*
CCCCNc1c(-c2cccc(-c3cc(C(C)=O)cs3)c2)nc2ccc(C)cn12,-71*
CCc1ccc(OCC(=O)O/N=C(\N)c2ccncc2)c(Br)c1,-136*
COc1cc(C(=O)c2cocc2C(=O)c2ccc3c(c2)OCO3)cc(OC)c1OC,67
CCCS(=O)(=O)c1nc(S(=O)(=O)c2ccc(C)cc2)c(N2CCN(C)CC2)s1,-69*
COc1ccc(-c2cc(=Nc3c(C)n(C)n(-c4ccccc4)c3=O)c3ccccc3o2)cc1,-270*
CCOC(=O)c1cnc2c(ccc3ccccc32)c1N,-126*
COc1cc(C(=S)N2CCCC2)ccc1OCc1ccccc1,-67*
O=C(CSc1nccc(=O)[nH]1)Nc1ccc2c(c1)OCCO2,-139*
O=[N+]([O-])c1nn(-c2ccc3c(c2)OCCO3)n(O)c1=NC1CCCCC1,-64*
c1ccc(C2=Nc3ccccc3NC(c3ccccc3)C2)cc1 (configuration not stated),-178*
C=CCn1cccc(C(=O)Nc2ccc(SC)cc2)c1=O,-155*
COc1ccc(NC(=O)c2cn(-c3ccccc3)nc2-c2cc3ccccc3o2)cc1,-71*
Cc1cccc(-n2ncc3c(NNC(=O)c4ccco4)ncnc32)c1,-133*
CCn1cc([N+](=O)[O-])c(C(=O)Nc2ccc3c(c2)OCCO3)n1,-69*
